Assay [1] in a line: qHTS assay to identify small molecule agonists of the peroxisome proliferator-activated receptor delta (PPARd) signaling pathway - cell viability counter screen (AID 743211). Note: nearly all actives have a fitted effect of over 55% in size. The essentials:
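PPARd-bla HEK293H cells (3000/well) were pre-incubated 5 h at 37 C, then exposed to compound for 17 h at 37 C. After 2 h with LiveBLAzer substrate, CellTiter-Glo was added to the same wells; luminescence read after 30 min at room temperature.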
In general terms: qHTS replaces the single test concentration by a dilution series.

Assay [2] deals with Peroxisome proliferator-activated receptor delta (Homo sapiens) (UniProt Q03181). In words: qHTS assay to identify small molecule agonists of the peroxisome proliferator-activated receptor delta (PPARd) signaling pathway (AID 743212; calls by dose curve). The essentials: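 Read-out: beta-lactamase FRET fluorescence after 2 h room-temperature incubation with LiveBLAzer B/G substrate. Cells were HEK293H carrying a UAS-bla reporter for PPARd, treated at 37 C with DMSO-dissolved compounds.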
Sequence of Peroxisome proliferator-activated receptor delta (Homo sapiens) (Q03181 whole entry, looked up): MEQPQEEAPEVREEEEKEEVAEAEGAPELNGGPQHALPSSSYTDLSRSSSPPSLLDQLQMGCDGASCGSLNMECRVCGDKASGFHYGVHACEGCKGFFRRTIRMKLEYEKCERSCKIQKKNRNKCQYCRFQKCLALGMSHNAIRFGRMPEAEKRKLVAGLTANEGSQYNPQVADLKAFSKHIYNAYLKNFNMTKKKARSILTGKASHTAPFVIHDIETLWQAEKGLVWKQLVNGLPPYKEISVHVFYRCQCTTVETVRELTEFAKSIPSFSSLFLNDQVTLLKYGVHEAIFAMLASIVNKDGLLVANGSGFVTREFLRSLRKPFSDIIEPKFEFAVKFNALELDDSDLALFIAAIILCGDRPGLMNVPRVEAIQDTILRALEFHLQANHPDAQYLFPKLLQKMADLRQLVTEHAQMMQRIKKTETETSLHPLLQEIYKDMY

Assay [3] is described as follows: qHTS assay to identify small molecule antagonists of the peroxisome proliferator-activated receptor delta (PPARd) signaling pathway - cell viability counter screen (AID 743213). Note: nearly all actives have a fitted effect of over 50% in size. The essentials: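 CellTiter-Glo was added to PPARd-bla HEK293H wells following 17 h compound treatment in the presence of 300 nM L165041. Luminescence was recorded after 30 min at room temperature.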

For assay [4], the target named is Peroxisome proliferator-activated receptor delta (Homo sapiens) (UniProt Q03181). The experiment in a line: qHTS assay to identify small molecule antagonists of the peroxisome proliferator-activated receptor delta (PPARd) signaling pathway (AID 743215; active = well fitted inhibition curve with a large enough effect in the signal ratio in the repeat runs, not every such curve was filed as active; the % refers to the signal ratio;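 note: cells stimulated with agonist L165041 at 300 nM final during compound exposure; series mostly up to about 62 µM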). The essentials:
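Agonist L165041 (300 nM final) added with compound to PPARd-bla HEK293H UAS-bla reporter cells; 17 h incubation at 37 C. Read-out: LiveBLAzer FRET substrate, 2 h at room temperature, fluorescence intensity.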

Assay [5] can be described thus: qHTS assay to identify small molecule agonists of the farnesoid-X-receptor (FXR) signaling pathway - cell viability counter screen (AID 743218). Note: nearly all actives have a fitted effect of over 45% in size. The essentials:
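Viability counter screen in the same wells: CellTiter-Glo luminescence, 30 min room-temperature incubation, measured after the beta-lactamase read. Cells were GeneBLAzer FXR-UAS-bla HEK 293T, compound-treated 16 h at 37C.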

For assay [6], the target named is Bile acid receptor (Homo sapiens) (UniProt Q96RI1). In words: qHTS assay to identify small molecule agonists of the farnesoid-X-receptor (FXR) signaling pathway (AID 743220; active = well fitted activation curve with a large enough effect in the signal ratio in the repeat runs, not every such curve was filed as active; the % refers to the signal ratio). The essentials:
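FXR-UAS-bla HEK 293T cells carrying a UAS-driven beta-lactamase reporter were plated for 5 h at 37C/5% CO2, then exposed to DMSO-dissolved Tox21 10K compounds for 16 h at 37C. A LiveBLAzer B/G FRET substrate was loaded for 2 h at room temperature before fluorescence reading.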

Assay [7] in a line: qHTS assay to identify small molecule antagonists of the farnesoid-X-receptor (FXR) signaling pathway - cell viability counter screen (AID 743221; active = well fitted cell-killing curve with a large enough effect in the repeat runs, not every such curve was filed as active; note: nearly all actives have a fitted effect of over 50% in size). The essentials:
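GeneBLAzer FXR-UAS-bla HEK 293T cells, compound plus chenodeoxycholic acid (50 uM final), 16 h at 37 C. CellTiter-Glo added to the same wells after the beta-lactamase read; luminescence read after 30 min at room temperature as viability.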

In assay [8] the target is Vitamin D3 receptor (Homo sapiens) (UniProt P11473). The experiment in a line: qHTS assay to identify small molecule antagonists of the vitamin D receptor (VDR) signaling pathway (AID 743223; active = well fitted inhibition curve with a large enough effect in the signal ratio in the repeat runs, not every such curve was filed as active; the % refers to the signal ratio). The essentials:
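VDR-bla cells were treated with compound plus 3 nM final 1alpha,25-dihydroxyvitamin D3 for 16 h at 37C. Beta-lactamase reporter read by B/G FRET substrate fluorescence after 2 h at room temperature. qHTS format.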

The nature of assay [9]: qHTS assay to identify small molecule agonists of the vitamin D receptor (VDR) signaling pathway - cell viability counter screen (AID 743224). Note: series mostly up to about 63 µM; nearly all actives have a fitted effect of over 50% in size. The essentials: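 Counter screen run in the same wells as the VDR-bla reporter assay: CellTiter-Glo luminescence, 30 min at room temperature, after 16 h compound treatment at 37C of cells pre-plated for 4 h.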
Assay [10] is described as follows: qHTS assay to identify small molecule antagonists of the vitamin D receptor (VDR) signaling pathway - cell viability counter screen (AID 743225). Note: nearly all actives have a fitted effect of over 50% in size. The essentials: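 VDR-UAS-bla HEK 293T cells were plated and incubated 4 h at 37C, then dosed with compound plus 3 nM (final) 1-alpha,25-dihydroxyvitamin D3 for 16 h. After the 2 h beta-lactamase read, viability in the same wells was read as CellTiter-Glo luminescence after 30 min at room temperature.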

Assay [11] can be described thus: qHTS assay to identify small molecule agonists of the NFkB signaling pathway (AID 1159509; active = well fitted curve in the direction sought with a large enough effect in the signal ratio in the repeat runs, not every such curve was filed as active; the % refers to the signal ratio; note: series mostly up to about 61 µM). The essentials:
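Readout: FRET fluorescence, 405 nm excitation, 460/530 nm emission; beta-lactamase expression disrupts FRET. Cells: ME-180 stably carrying NF-kB-driven bla reporter. Compound exposure 5 hr, 37 C, 5% CO2.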

Assay [12] can be described thus: qHTS assay to identify small molecule agonists of the NFkB signaling pathway - cell viability counter screen (AID 1159515; calls by dose curve; note: series mostly up to about 61 µM; nearly all actives have a fitted effect of over 55% in size). The essentials: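 Read by CellTiter-Glo luminescence (30 min, room temperature) in the wells also used for the beta-lactamase FRET read. ME-180 NFkB-bla cells at 2,000 per well were plated overnight, then exposed to compound for 5 hr at 37 C.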

The nature of assay [13]: qHTS assay to identify small molecule agonists of the endoplasmic reticulum stress response signaling pathway (AID 1159516; active = well fitted activation curve with a large enough effect in the signal ratio in the repeat runs, not every such curve was filed as active; the % refers to the signal ratio). The essentials:
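Ratiometric FRET readout (405 nm excitation; 460 and 530 nm emission) of a beta-lactamase gene driven by the ER stress response element, after 2 hr substrate loading. HeLa ESRE-bla cells were seeded overnight and treated with compounds for only 5 hr at 37 C.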

The nature of assay [14]: qHTS assay to identify small molecule agonists of the endoplasmic reticulum stress response signaling pathway - cell viability counter screen (AID 1159517; calls by dose curve). The essentials:
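Steps: seed 1,500 ESRE-bla HeLa cells per well; incubate overnight at 37 C, 5% CO2; add compounds in DMSO for 5 hr; run FRET substrate 2 hr RT; add CellTiter-Glo, wait 30 min, read luminescence.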

The target of assay [15] is Nuclear receptor ROR-gamma (Homo sapiens) (UniProt P51449). The experiment in a line: qHTS assay to identify small molecule antagonists of the retinoid-related orphan receptor gamma (ROR-gamma) signaling pathway (AID 1159521; note: nearly all actives have a fitted effect of over 50% in size; note: potency is the fitted concentration of half-maximal effect). The essentials:
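Tet-on ROR-gamma CHO cells with ROR response element-luciferase reporter; compounds added 2 hr before 1 uM doxycycline induction, then 16 hr at 37 C. Antagonism scored as decreased ONE-Glo luminescence.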

A short description of assay [16]: qHTS assay to identify small molecule agonists of the AP-1 signaling pathway - cell viability counter screen (AID 1159525; calls by dose curve; note: nearly all actives have a fitted effect of over 55% in size). The essentials:
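Same-well cytotoxicity counter screen of the Tox21 10K library in ME-180 cells. The readout is ATP-dependent luminescence after 5 h compound treatment. Data are normalised to DMSO and tetra n-octyl ammonium bromide controls.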

Assay [17] is described as follows: qHTS assay to identify small molecule agonists of the AP-1 signaling pathway (AID 1159526; calls by dose curve).
Assay [18] addresses Vitamin D3 receptor (Homo sapiens) (UniProt P11473). The experiment in a line: qHTS assay to identify small molecule agonists of the vitamin D receptor (VDR) signaling pathway (AID 743222; calls by dose curve). The essentials:
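Agonist mode, beta-lactamase reporter: fluorescence from LiveBLAzer B/G FRET substrate (2 h, room temperature) read after 16 h compound treatment at 37 C of VDR-bla cells, which were pre-incubated 4 h after seeding.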

Assay [19] is described as follows: qHTS assay to identify small molecule antagonists of the retinoid-related orphan receptor gamma (ROR-gamma) signaling pathway - cell viability counter screen (AID 1159520). Note: nearly all actives have a fitted effect of over 50% in size. The essentials: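 Tet-on ROR gamma CHO cells were given compounds for 2 hr, then doxycycline hyclate at 1 uM final, and incubated 16 hr at 37 C. Viability was measured as ATP content by CellTiter-Glo luminescence.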

The structures appear in SMILES notation. Inconclusive results are not listed. A number with no mark means an inactive call. Active and inactive are the calls of the source. Unless noted, calls come from the whole dose curve; as a rule, active = well fitted curve in the direction sought with a large enough effect in the repeat runs; inconclusive = weak or mixed curves; inactive = no such curve, though single readings can be large; an effect the other way counts as inactive or inconclusive.

Sequence of Vitamin D3 receptor (Homo sapiens) (P11473 whole entry, looked up): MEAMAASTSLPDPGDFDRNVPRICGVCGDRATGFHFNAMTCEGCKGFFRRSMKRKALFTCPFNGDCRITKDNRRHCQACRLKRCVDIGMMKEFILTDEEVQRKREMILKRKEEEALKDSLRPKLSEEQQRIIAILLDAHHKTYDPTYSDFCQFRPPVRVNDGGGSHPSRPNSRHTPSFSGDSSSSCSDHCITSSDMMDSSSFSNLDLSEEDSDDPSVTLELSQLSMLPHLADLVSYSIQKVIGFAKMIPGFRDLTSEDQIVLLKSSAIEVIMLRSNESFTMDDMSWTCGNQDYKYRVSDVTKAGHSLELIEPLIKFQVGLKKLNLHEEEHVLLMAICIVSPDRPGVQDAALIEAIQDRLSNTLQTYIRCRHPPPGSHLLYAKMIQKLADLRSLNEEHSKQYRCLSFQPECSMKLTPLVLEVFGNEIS
Sequence of Bile acid receptor (Homo sapiens) (Q96RI1 whole entry, looked up): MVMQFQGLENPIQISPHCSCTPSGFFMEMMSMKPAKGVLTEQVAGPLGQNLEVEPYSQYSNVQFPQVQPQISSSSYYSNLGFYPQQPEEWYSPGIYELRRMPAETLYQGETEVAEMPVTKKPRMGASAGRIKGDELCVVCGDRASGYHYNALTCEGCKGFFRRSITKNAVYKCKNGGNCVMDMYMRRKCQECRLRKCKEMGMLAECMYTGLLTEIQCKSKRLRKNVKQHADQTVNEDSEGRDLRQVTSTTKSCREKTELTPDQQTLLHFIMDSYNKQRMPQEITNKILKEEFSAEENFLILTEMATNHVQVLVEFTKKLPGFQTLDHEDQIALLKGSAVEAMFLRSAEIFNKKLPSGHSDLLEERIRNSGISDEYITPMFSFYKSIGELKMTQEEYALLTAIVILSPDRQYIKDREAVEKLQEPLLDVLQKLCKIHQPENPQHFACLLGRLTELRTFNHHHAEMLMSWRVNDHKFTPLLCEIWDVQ

On to `CC(COc1ccc(C(C)(C)C)cc1)OS(=O)OCCCl` (stereo not drawn), for which the Potency entry in [1], in assay [2], in assay [3], in assay [4], in assay [5] and in assay [6] was “inactive” each time. Further, the Potency entry in assay [7], in assay [9] and in assay [10] was “inactive” each time. Also, the outcome in [8], in assay [11], in assay [12], in [13], in assay [14] and in assay [16] was inactive. In assay [17], the result was inactive. Further, the Potency in assay [15] was 24.5 µM (active).

`Cc1occc1C(=O)Nc1ccc(C(=O)N2CCC(F)(F)/C(=C\C(=O)N3CCC(N4CCCCC4)CC3)c3ccccc32)cc1`: the Potency entry in assay [1], in assay [6], in [7], in [9], in [10] and in assay [19] was “inactive” throughout. The molecule was classed as inactive in [18], in assay [8], in assay [11], in assay [12], in assay [13] and in assay [14]. Further, the molecule was classed as inactive in [16].

Regarding `CCCCCCCCCCCCCCC[C@H](O)[C@@H](N)CO`, the Potency result in assay [1], in [2], in [4], in assay [7], in assay [9] and in assay [10] was “inactive” each time. Also, the Potency result in assay [15] was “inactive”. Also, the molecule was classed as inactive in assay [11], in [12], in assay [13], in [14], in [16] and in [17].

As to `CCc1cccc(N(C)C(N)=Nc2cccc3ccccc23)c1`, the Potency entry in assay [1], in assay [3], in assay [5], in assay [7], in [10] and in assay [19] was “inactive” each time. Also, the molecule was called inactive in assay [18], in assay [8], in assay [11], in assay [12], in assay [13] and in assay [14]. Further, the call in assay [16] was inactive.

As for `CC(=O)Oc1ccc2c(c1)CC[C@@H]1[C@@H]2CC[C@]2(C)[C@@H](O)CC[C@@H]12`, the Potency result in assay [2], in assay [3], in [4], in assay [5], in [6] and in assay [7] was “inactive” in each case. The Potency entry in [9], in assay [10] and in [19] was “inactive” each time. Besides, the call in [8], in assay [11], in assay [12], in assay [13], in assay [14] and in [17] was inactive.

For the molecule `O=C(CS)OCCOC(=O)CS`, the Potency result in assay [1], in assay [2], in assay [3], in [4], in assay [5] and in assay [6] was “inactive” in each case. Moreover, the Potency entry in assay [7], in assay [9], in assay [10] and in [15] was “inactive” in each case. Also, the call in assay [18], in assay [8], in [11], in assay [12], in assay [13] and in assay [14] was inactive. Moreover, the molecule was called inactive in assay [16] and in assay [17].

For the molecule `Cc1cc(OI)c(C(C)C)cc1-c1cc(C(C)C)c(OI)cc1C`, the Potency result in [1], in [3], in [5], in assay [7], in assay [9] and in assay [10] was “inactive” throughout. The Potency result in assay [19] was “inactive”. The outcome in assay [11], in assay [12], in assay [13], in assay [14] and in assay [16] was inactive.

For `NC(=O)Cn1c(=O)cc(CCN2CCN(c3nccc4sccc34)CC2)c2ccc(F)cc21`, the Potency entry in assay [1], in assay [3], in assay [4], in assay [5], in [6] and in [7] was “inactive” each time. The Potency result in [9], in [10] and in [19] was “inactive” throughout. Further, the molecule was called inactive in [8], in assay [11], in [12], in [13], in assay [14] and in assay [16].

For the molecule `CC(C)c1nnc2ccc(-c3ocnc3-c3cc(F)ccc3F)cn12`, the Potency entry in assay [3], in assay [5], in assay [6], in [7], in [9] and in [10] was “inactive” in each case. In assay [19], the Potency result was “inactive”. Besides, the result in [8], in [11], in assay [12], in assay [13] and in [14] was inactive.

Source of the values: PubChem BioAssay (Tox21).
